These results are taken from PubChem BioAssay (EPA / NIEHS).

Molecules are shown by their SMILES. Records with an inconclusive call do not appear. Calls of active or inactive are those of the source. How the source made its calls, unless noted: active means hit-call score of the fitted dose curve at least 0.9, where 1 is the maximum; inactive means score below 0.9.

Test [1] is described as follows: ATG_TAL_CIS: Attagene CIS-FACTORIAL HepG2 Assay for human TAL Basal Promoter (AID 2282966).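 Further: background control endpoint measuring basal TAL promoter reporter mRNA not a specific factor.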 The settings on record: HepG2 Attagene cis-factorial TAL promoter reporter; actives raise or lower the signal. The method, boiled down: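 HepG2 cells transiently transfected with multiplexed cis-promoter reporter units, dosed 24 h. Reporter mRNA quantified by RT-PCR, 6-FAM labelling, HpaI digestion and capillary electrophoresis; TAL basal promoter serves as background control, fitted bidirectionally versus DMSO.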

Test [2] is described as follows: ATG_TGFb_CIS: Attagene CIS-FACTORIAL HepG2 Assay for human Transforming Growth Factor (TGF) (AID 2282967). The settings on record: HepG2 Attagene CIS TGFb reporter, mRNA transcription; actives raise or lower the signal. The method, boiled down: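 Transient MRTU transfection of HepG2 (FuGene 6). Dose 24 h. TriZol RNA, oligo(dT) RT, PCR, 6-FAM primer extension, HpaI cut, CE. Bidirectional fit, DMSO = baseline.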

Test [3] can be described thus: ATG_VDRE_CIS: Attagene CIS-FACTORIAL HepG2 Assay for human Vitamin D Receptor Element (VDRE) (AID 2282968). The conditions noted are these: HepG2 VDRE cis-reporter transcription, actives raise or lower the signal. The method, boiled down:
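In transiently transfected HepG2 liver cells, gain or loss of reporter mRNA after 24 h exposure is scored relative to DMSO, using fluorescence detection by capillary electrophoresis of RT-PCR products.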

Test [4] addresses Estrogen receptor (Homo sapiens) (UniProt P03372). Put plainly: ATG_ERa_TRANS: Attagene TRANS-FACTORIAL HepG2 Assay for human Estrogen Receptor alpha (ERa) (AID 2282970; active means hit-call score of the fitted dose curve at least 0.9, where 1 is the maximum). The settings on record: HepG2 Attagene TRANS ERa GAL4 reporter, mRNA. The method, boiled down:
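HepG2 cells transiently transfected with multiplexed GAL4-UAS reporter units read out chimeric NR-Gal4 activity. After 24 h compound exposure, reporter mRNA was quantified by RT-PCR, 6-FAM labeling, HpaI digestion and capillary electrophoresis, relative to DMSO.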

The target of test [5] is X-box-binding protein 1 (Homo sapiens) (UniProt P17861). The test is described as follows: ATG_Xbp1_CIS: Attagene CIS-FACTORIAL HepG2 Assay for human X-box Binding Protein 1 (XBP1) (AID 2282972). The settings on record: HepG2 XBP1 cis-element reporter, Attagene multiplex; actives raise or lower the signal. The method, boiled down:
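Fluorescence-labelled cDNA fragments from reporter transcripts, separated by capillary electrophoresis, give the signal. Source: HepG2 cells transfected with promoter-driven reporter units, harvested 24 h post-dose. DMSO served as reference for bidirectional curve fitting.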

The target of test [6] is Glucocorticoid receptor (Homo sapiens) (UniProt P04150). The test is described as follows: ATG_GR_TRANS: Attagene TRANS-FACTORIAL HepG2 Assay for human Glucocorticoid Receptor (GR) (AID 2282978; active means hit-call score of the fitted dose curve at least 0.9, where 1 is the maximum;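 further: activators score as hits since higher reporter transcript over DMSO is fitted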). The settings on record: HepG2 Attagene TRANS GR reporter, mRNA transcription. A digest of the protocol: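 HepG2 cells transiently transfected with multiplexed reporter units in which chimeric NR-GAL4 proteins drive GAL4-UAS reporters; 24 h compound exposure. Reporter mRNA measured by RT-PCR, 6-FAM labelling, HpaI digestion and capillary electrophoresis; gain-of-signal fitted versus DMSO.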

Test [7] concerns the target Hepatocyte nuclear factor 4-alpha (Homo sapiens) (UniProt P41235). Put plainly: ATG_HNF4a_TRANS: Attagene TRANS-FACTORIAL HepG2 Assay for human Hepatocyte Nuclear Factor 4 alpha (HNF4a) (AID 2282982; active means hit-call score of the fitted dose curve at least 0.9, where 1 is the maximum). The conditions noted are these: HepG2 HNF4a transactivation reporter, mRNA readout. The method, boiled down:
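Transfected HepG2 reporter cells are dosed for 24 h; reporter RNA is reverse-transcribed, amplified, fluorescently labelled and HpaI-digested before CE sizing. Positive-direction fit against DMSO.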

Test [8] can be described thus: ATG_M_06_TRANS: Attagene TRANS-FACTORIAL HepG2 Assay for M06 Transcription Factor (Internal Marker) (AID 2282983; active means hit-call score of the fitted dose curve at least 0.9, where 1 is the maximum;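 further: reporter transcript level by RT-PCR then capillary electrophoresis fluorescence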). The settings on record: HepG2 Attagene TRANS M06 internal marker reporter. The method, boiled down: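 HepG2 cells transiently transfected with GAL4-UAS multiple reporter units, dosed 24 h. Reporter RNA reverse-transcribed, PCR-amplified, 6-FAM-labeled, HpaI-digested and quantified by capillary electrophoresis; this internal-marker signal fitted upward relative to DMSO.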

Test [9] in a line: ATG_M_32_TRANS: Attagene TRANS-FACTORIAL HepG2 Assay for M32 Transcription Factor (Internal Marker) (AID 2282984; active means hit-call score of the fitted dose curve at least 0.9, where 1 is the maximum). The conditions noted are these: HepG2 Attagene TRANS M32 internal marker reporter. The method, boiled down: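 Using transiently transfected HepG2 cells exposed to test chemicals for 24 h, reporter transcripts are converted to labelled cDNA fragments and quantified by capillary electrophoresis. DMSO defines the activity baseline.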

Test [10] addresses Transcriptional activator Myb (Homo sapiens) (UniProt P10242). Put plainly: ATG_Myb_CIS: Attagene CIS-FACTORIAL HepG2 Assay for human Myeloblastosis (Myb) Proto-Oncogene Transcription Factor (AID 2282986). The settings on record: HepG2 Attagene CIS-FACTORIAL Myb reporter transcription; actives raise or lower the signal. A digest of the protocol:
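HepG2 cells were transiently transfected with cis-regulated multiple reporter transcription units reflecting endogenous Myb activity, then exposed to compound for 24 hours. Reporter mRNA was measured by RT-PCR with capillary electrophoresis; bidirectional fitting versus DMSO baseline.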

The target of test [11] is Nuclear respiratory factor 1 (Homo sapiens) (UniProt Q16656). The test is described as follows: ATG_NRF1_CIS: Attagene CIS-FACTORIAL HepG2 Assay for human Nuclear Respiratory Factor 1 (NRF1) Orphan Gene (AID 2282987). The settings on record: HepG2 NRF1 cis-element reporter, Attagene multiplex; actives raise or lower the signal. A digest of the protocol:
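HepG2 cells transiently transfected with multiple reporter transcription units under cis-regulatory promoter control, so endogenous transcription-factor activity is read. After 24 h compound exposure, reporter mRNA quantified by RT-PCR, fluorescent labelling, HpaI digestion and capillary electrophoresis; bidirectional fitting versus DMSO.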

In test [12] the target is Bile acid receptor (Homo sapiens) (UniProt Q96RI1). The test is described as follows: ATG_FXR_TRANS: Attagene TRANS-FACTORIAL HepG2 Assay for Farnesoid X Receptor (FXR) (AID 2282979; active means hit-call score of the fitted dose curve at least 0.9, where 1 is the maximum;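 further: hits raise reporter mRNA above DMSO so AC50 marks FXR activation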). The settings on record: HepG2 Attagene TRANS FXR-GAL4 reporter transcription. The method, boiled down:
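HepG2 cells were transiently transfected with GAL4-UAS reporters driven by chimeric NR-Gal4 proteins and dosed for 24 h. Reporter mRNA was quantified by RT-PCR, fluorescent labelling, HpaI digestion and capillary electrophoresis, with gain of signal scored versus DMSO.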

Test [13] deals with Oxysterols receptor LXR-alpha (Homo sapiens) (UniProt Q13133). The test is described as follows: ATG_LXRa_TRANS: Attagene TRANS-FACTORIAL HepG2 Assay for human Liver X Receptor alpha (LXRa) (AID 2282980; active means hit-call score of the fitted dose curve at least 0.9, where 1 is the maximum). The conditions noted are these: HepG2 Attagene TRANS reporter, LXRa transactivation. The method, boiled down:
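HepG2 cells transiently transfected with GAL4-UAS reporter units for chimeric NR-Gal4 proteins, exposed to chemicals for 24 h. Reporter mRNA quantified by RT-PCR and capillary electrophoresis; gain of signal fitted relative to DMSO.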

Test [14] addresses Steroid hormone receptor ERR1 (Homo sapiens) (UniProt P11474). Put plainly: ATG_ERRa_TRANS: Attagene TRANS-FACTORIAL HepG2 Assay for human Estrogen-Related Receptor alpha (ERRa) (AID 2282971; active means hit-call score of the fitted dose curve at least 0.9, where 1 is the maximum). The settings on record: HepG2 Attagene TRANS reporter, ERRa transactivation. A digest of the protocol: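 HepG2 cells transiently transfected with GAL4-UAS reporter units and chimeric NR-Gal4 constructs; after 24 hour compound incubation, reporter mRNA quantified by RT-PCR, fluorescent labelling and capillary electrophoresis, gain of signal versus DMSO.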

Test [15] is described as follows: ATG_GAL4_TRANS: Attagene TRANS-FACTORIAL HepG2 Assay for GAL4 (Internal Marker) (AID 2282976; active means hit-call score of the fitted dose curve at least 0.9, where 1 is the maximum). The conditions noted are these: HepG2 Attagene TRANS GAL4 internal marker reporter. The method, boiled down:
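Background-control readout: GAL4-UAS reporter transcript in transiently transfected HepG2 cells after 24 h compound exposure. Measured by RT-PCR, 6-FAM primer extension, HpaI digest and capillary electrophoresis; gain-of-signal fit versus DMSO.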

The target of test [16] is Estrogen-related receptor gamma (Homo sapiens) (UniProt P62508). Put plainly: ATG_ERRg_TRANS: Attagene TRANS-FACTORIAL HepG2 Assay for human Estrogen-Related Receptor gamma (ERRg) (AID 2282977; active means hit-call score of the fitted dose curve at least 0.9, where 1 is the maximum;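 further: hits increase reporter signal over DMSO so potencies reflect activators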). The settings on record: HepG2 Attagene TRANS reporter, ERRg transactivation. A digest of the protocol: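 HepG2 cells transiently transfected with multiplexed GAL4-UAS reporter units and chimeric NR-Gal4 constructs were exposed to test chemicals for 24 h. Reporter mRNA was measured by RT-PCR, 6-FAM primer extension, HpaI digestion and capillary electrophoresis; gain-of-signal versus DMSO.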

The target in test [17] is Nuclear receptor subfamily 4 group A member 2 (Homo sapiens) (UniProt P43354). The test is described as follows: ATG_NURR1_TRANS: Attagene TRANS-FACTORIAL HepG2 Assay for human Nuclear Receptor Related Protein 1 (NURR1) (AID 2282985; active means hit-call score of the fitted dose curve at least 0.9, where 1 is the maximum). The settings on record: HepG2 Attagene TRANS reporter, mRNA readout. The method, boiled down:
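Cells: HepG2, transiently transfected. Exposure: 24 h. Detection: fluorescence of labelled RT-PCR products separated by capillary electrophoresis; upward fit versus DMSO.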

The target in test [18] is Oxysterols receptor LXR-beta (Homo sapiens) (UniProt P55055). The test is described as follows: ATG_LXRb_TRANS: Attagene TRANS-FACTORIAL HepG2 Assay for human Liver X Receptor beta (LXRb) (AID 2282981; active means hit-call score of the fitted dose curve at least 0.9, where 1 is the maximum). The settings on record: HepG2 Attagene TRANS GAL4-LXRb reporter, mRNA. A digest of the protocol:
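Cells: HepG2, transiently transfected with GAL4-UAS reporter units plus LXRb-Gal4 fusion. Treatment: 24 h. Detection: reporter mRNA by RT-PCR, 6-FAM labelling, HpaI digestion, capillary electrophoresis.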

Usually AC50 stands for the midpoint of the concentration-response curve, whichever way the signal moves.

Glucocorticoid receptor (Homo sapiens), sequence (P04150 whole entry, looked up, the tested form may be a part): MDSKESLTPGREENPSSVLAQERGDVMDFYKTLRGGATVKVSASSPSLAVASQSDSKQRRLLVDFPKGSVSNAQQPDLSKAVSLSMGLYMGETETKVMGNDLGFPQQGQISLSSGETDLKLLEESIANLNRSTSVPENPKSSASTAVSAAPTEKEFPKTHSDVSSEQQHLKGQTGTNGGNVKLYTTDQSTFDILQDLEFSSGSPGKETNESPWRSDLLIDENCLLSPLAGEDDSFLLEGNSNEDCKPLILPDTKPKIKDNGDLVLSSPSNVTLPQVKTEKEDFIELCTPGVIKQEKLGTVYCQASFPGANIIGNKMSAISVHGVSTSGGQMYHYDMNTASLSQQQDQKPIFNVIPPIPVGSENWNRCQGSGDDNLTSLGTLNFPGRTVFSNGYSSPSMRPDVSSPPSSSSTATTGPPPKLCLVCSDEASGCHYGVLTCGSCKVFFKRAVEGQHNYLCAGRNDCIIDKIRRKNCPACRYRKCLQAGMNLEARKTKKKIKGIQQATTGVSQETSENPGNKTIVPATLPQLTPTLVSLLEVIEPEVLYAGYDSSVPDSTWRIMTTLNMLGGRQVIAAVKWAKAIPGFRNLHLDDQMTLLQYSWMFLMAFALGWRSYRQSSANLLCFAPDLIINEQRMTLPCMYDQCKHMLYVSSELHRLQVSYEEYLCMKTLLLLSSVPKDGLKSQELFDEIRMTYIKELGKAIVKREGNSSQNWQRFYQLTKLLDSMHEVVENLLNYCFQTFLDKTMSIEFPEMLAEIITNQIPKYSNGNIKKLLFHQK
Transcriptional activator Myb (Homo sapiens), sequence (P10242 whole entry, looked up): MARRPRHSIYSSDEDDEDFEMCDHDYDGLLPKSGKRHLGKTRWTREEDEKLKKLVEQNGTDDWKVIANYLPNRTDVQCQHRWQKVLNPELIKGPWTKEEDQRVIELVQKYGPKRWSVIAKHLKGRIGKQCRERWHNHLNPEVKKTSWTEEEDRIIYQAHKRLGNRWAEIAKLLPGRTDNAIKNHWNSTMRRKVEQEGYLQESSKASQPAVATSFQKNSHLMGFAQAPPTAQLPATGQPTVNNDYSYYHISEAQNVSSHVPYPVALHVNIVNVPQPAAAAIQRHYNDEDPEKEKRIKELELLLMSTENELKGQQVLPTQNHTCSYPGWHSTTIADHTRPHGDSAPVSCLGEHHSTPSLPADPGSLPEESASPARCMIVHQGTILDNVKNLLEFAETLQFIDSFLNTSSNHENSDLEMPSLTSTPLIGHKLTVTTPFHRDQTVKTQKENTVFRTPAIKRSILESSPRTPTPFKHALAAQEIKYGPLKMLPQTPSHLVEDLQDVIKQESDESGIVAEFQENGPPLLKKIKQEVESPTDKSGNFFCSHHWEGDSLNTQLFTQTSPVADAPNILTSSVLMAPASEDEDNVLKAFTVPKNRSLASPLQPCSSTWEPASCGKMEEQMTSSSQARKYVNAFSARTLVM
Estrogen receptor (Homo sapiens), sequence (P03372 whole entry, looked up, the tested form may be a part): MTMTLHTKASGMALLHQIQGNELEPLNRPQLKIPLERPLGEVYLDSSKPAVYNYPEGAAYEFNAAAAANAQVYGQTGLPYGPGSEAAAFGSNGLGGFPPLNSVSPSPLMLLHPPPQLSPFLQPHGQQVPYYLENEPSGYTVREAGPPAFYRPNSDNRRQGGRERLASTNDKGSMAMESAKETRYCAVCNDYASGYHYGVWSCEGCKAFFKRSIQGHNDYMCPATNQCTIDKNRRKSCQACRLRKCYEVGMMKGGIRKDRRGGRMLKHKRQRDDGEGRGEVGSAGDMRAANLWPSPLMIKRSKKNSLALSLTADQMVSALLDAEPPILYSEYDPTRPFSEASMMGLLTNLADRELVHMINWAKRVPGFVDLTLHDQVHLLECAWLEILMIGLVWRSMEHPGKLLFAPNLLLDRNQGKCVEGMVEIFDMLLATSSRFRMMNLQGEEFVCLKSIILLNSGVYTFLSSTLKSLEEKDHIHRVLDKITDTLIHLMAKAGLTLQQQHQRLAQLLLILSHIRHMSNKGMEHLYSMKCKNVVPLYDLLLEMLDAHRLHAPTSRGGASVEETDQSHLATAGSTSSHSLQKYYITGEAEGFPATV
Nuclear respiratory factor 1 (Homo sapiens), sequence (Q16656 whole entry, looked up): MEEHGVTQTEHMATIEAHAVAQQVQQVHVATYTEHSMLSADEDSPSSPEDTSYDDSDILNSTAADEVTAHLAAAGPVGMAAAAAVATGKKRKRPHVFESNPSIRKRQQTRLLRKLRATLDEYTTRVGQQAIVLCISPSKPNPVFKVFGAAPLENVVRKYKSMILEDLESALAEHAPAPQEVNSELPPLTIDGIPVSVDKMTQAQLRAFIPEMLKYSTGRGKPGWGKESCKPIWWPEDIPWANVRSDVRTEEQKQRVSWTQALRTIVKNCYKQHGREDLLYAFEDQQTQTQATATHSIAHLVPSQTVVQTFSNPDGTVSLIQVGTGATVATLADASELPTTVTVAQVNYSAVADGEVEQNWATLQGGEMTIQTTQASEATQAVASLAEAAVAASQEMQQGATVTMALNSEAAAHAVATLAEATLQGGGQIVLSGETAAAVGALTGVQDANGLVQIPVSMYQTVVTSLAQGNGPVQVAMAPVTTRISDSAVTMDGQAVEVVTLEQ
Hepatocyte nuclear factor 4-alpha (Homo sapiens), sequence (P41235 whole entry, looked up): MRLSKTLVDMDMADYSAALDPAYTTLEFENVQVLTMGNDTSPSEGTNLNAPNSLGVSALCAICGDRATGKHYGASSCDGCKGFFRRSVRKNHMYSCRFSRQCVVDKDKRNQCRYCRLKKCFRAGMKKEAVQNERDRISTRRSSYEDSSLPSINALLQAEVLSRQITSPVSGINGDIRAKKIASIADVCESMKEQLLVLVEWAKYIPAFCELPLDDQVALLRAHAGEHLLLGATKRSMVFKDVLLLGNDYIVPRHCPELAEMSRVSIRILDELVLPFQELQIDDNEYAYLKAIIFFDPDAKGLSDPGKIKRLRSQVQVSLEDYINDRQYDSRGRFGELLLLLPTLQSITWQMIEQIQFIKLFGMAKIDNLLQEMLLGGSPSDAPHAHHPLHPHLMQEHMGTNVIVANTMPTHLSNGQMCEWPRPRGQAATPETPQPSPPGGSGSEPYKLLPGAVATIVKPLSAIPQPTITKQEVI
X-box-binding protein 1 (Homo sapiens), sequence (P17861 whole entry, looked up, the tested form may be a part): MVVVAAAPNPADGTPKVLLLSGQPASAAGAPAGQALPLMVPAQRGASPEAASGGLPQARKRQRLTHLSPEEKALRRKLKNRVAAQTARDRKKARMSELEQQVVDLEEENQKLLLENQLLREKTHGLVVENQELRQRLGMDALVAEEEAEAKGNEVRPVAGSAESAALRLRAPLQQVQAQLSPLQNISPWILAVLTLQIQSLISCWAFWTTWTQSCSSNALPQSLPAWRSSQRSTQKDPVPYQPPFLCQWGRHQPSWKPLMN
Bile acid receptor (Homo sapiens), sequence (Q96RI1 whole entry, looked up, the tested form may be a part): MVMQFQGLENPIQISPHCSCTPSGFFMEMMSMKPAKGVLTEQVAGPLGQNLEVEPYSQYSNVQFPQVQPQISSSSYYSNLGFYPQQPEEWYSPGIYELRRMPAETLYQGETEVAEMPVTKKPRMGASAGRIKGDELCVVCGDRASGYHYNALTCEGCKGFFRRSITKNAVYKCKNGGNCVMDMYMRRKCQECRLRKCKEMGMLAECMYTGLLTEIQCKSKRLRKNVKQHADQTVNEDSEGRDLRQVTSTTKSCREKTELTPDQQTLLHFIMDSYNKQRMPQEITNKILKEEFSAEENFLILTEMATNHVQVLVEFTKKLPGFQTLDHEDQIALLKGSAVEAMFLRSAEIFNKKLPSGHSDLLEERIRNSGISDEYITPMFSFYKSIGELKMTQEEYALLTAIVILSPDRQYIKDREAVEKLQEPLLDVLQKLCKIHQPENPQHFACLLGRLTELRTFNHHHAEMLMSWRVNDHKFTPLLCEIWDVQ
Oxysterols receptor LXR-beta (Homo sapiens), sequence (P55055 whole entry, looked up, the tested form may be a part): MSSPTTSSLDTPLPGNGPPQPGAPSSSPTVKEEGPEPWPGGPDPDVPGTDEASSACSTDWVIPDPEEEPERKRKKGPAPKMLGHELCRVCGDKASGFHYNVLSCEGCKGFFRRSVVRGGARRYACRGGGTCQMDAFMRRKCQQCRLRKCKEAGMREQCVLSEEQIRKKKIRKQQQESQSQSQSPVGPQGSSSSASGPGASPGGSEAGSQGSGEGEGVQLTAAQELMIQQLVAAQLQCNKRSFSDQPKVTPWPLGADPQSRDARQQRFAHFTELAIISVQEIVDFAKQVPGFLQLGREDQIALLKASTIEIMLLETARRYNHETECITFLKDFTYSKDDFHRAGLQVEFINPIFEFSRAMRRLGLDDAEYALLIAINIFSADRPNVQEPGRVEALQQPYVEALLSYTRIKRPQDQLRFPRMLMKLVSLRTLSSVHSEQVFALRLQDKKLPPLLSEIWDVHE
Nuclear receptor subfamily 4 group A member 2 (Homo sapiens), sequence (P43354 whole entry, looked up): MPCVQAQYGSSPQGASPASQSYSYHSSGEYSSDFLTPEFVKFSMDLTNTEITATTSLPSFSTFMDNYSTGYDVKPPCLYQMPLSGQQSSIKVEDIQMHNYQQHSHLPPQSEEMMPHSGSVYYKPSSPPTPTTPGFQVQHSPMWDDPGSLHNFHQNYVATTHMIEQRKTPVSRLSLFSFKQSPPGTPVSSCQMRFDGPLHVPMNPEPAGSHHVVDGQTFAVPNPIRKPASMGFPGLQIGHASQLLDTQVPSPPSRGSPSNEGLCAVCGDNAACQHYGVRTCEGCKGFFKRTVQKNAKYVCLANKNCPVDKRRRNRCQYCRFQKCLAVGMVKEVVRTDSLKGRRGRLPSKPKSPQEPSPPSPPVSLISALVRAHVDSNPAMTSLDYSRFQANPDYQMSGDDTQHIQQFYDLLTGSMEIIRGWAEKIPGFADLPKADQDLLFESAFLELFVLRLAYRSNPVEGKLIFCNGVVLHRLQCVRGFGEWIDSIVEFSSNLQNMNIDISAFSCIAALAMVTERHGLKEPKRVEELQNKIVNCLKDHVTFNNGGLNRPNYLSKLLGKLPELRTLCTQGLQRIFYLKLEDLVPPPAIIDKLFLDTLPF

As to `C=CC(=O)OCC(CO)(COCC(COC(=O)C=C)(COC(=O)C=C)COC(=O)C=C)COC(=O)C=C`, the result in test [1], in test [2], in [4], in test [6], in test [7] and in test [8] was inactive. In test [9], the outcome was inactive. For the same compound, the AC50 in test [3] is 0.722 µM (active); in test [5], 2.87 µM (active); in test [10] it was 7.52 µM (active); in [11], 14.9 µM (active).
For the compound `O=C(NCc1ncc(C(F)(F)F)cc1Cl)c1c(Cl)cccc1Cl`, the compound was called inactive in test [1], in test [2], in test [3], in test [4], in test [5] and in test [6]. Also, the compound was classed as inactive in test [12], in test [13], in test [7], in test [8], in test [9] and in test [10]. In addition, the compound was called inactive in [11].
Take `Clc1ccc2c(Cl)ccnc2c1`: the compound was classed as inactive in test [1], in test [2], in test [3], in test [4], in test [14] and in test [5]. The outcome in test [6], in test [7], in test [8], in [9], in test [10] and in [11] was inactive.
Take `CCCCC(CC)C(=O)OCCOCCOCCOCCOC(=O)C(CC)CCCC` (stereo not given): the result in test [1], in test [2], in [4], in test [5], in [15] and in [16] was inactive. In addition, the call in test [8], in test [9], in test [17], in test [10] and in [11] was inactive. Besides, the AC50 in [3] was 27.8 µM (active).
For `CCCCCCCCCC=CCC1CC(=O)OC1=O` (stereo not given), the call in test [1], in test [2], in test [3], in test [4], in test [5] and in test [8] was inactive. Moreover, the call in test [10] and in test [11] was inactive.
As for `N=C(N)c1ccc(OCCCCCOc2ccc(C(=N)N)cc2)cc1`, the compound was classed as inactive in test [1], in [2], in test [15], in test [6], in test [8] and in [10]. Besides, the result in test [11] was inactive. Also, the AC50 in test [3] was 87.5 µM (active); in test [4], 23.5 µM (active); in test [5], 48.1 µM (active).
Regarding `CCCCCCCCCCCCOC(=O)c1cc(O)c(O)c(O)c1`, the call in test [1], in test [2], in test [3], in [6], in test [18] and in test [7] was inactive. Besides, the compound was called inactive in test [9], in test [10] and in [11]. Also, the figures for the AC50 in test [4], in [5] and in [12] were 11.1 µM (active), 11.1 µM (active) and 45.1 µM (active), respectively.
Turning to `COC(=O)C(F)(F)C(F)(F)C(F)(F)F`, the outcome in [1], in test [2], in test [3], in test [4], in test [5] and in test [15] was inactive. For the same compound, the outcome in [6], in test [18], in test [8], in test [9], in test [17] and in [10] was inactive. In addition, in test [11], the compound was called inactive.
`COC(=O)CC(C(C)=O)C(=O)OC` (stereo not given): the compound was called inactive in [1], in test [2], in [3], in test [4], in test [5] and in test [7]. Moreover, the outcome in test [8], in [10] and in test [11] was inactive.
